Sampled rows, rich in hits. Any-hit rate of the full collection: about 7.5%.
ELG1 genotoxic – induces genotoxicity in HEK293T cells with luciferase-tagged ELG1; 330,000 tested, 1.3% active; HEK293T ELG1-luciferase reporter, luminescence, 16 h; Potency, µM (highest dose often 46 µM), inactives show at the highest dose activity change, positive = activation, hits mostly activators; note: % of control where 0% means no effect; nearly all actives have a fitted effect of over 60% in size
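Cells (2,000/well) expressing the ELG1-luciferase fusion are dosed by pin tool and kept 16 hr at 37 °C, 5% CO2. Signal comes from ONE-Glo luciferase reagent after 30 min at room temperature.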
FLuc counter – counter-screen for miR-21 project: firefly luciferase inhibitors or activators; P08659; Potency, µM (series often up to 57.5 µM), for the others: top-dose activity change, negative = inhibition, most hits filed as inhibitors; 360,000 tested, 6.9% active; purified FLuc, Km substrates, luminescence inhibition;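 note: plate controls were vehicle for no effect and reference inhibitor for full effect; nearly all actives have a fitted effect of over 55% in size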
Target sequence (P08659 whole entry, looked up): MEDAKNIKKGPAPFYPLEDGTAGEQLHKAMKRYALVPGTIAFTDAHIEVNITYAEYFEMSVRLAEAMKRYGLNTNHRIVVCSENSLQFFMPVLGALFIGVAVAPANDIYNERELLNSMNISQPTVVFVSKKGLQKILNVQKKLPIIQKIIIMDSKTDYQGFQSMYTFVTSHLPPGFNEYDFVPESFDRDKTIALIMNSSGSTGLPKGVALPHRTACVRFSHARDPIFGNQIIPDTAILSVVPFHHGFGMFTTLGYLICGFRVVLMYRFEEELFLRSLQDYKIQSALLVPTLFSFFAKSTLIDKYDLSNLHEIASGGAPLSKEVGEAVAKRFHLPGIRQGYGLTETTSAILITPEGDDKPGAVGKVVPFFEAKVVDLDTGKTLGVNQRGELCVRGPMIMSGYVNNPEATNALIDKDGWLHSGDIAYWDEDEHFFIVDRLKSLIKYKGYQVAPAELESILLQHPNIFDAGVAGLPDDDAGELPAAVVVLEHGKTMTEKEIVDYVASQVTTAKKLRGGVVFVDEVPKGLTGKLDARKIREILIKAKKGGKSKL
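Biochemical qHTS of compounds, final roughly 60 µM downward over six points, against 10 nM purified firefly luciferase using Km concentrations of substrates (10 uM D-luciferin, 10 uM ATP) in Tris acetate pH 7.5 buffer; luminescence output.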
SMN2 splice enh – enhancers of SMN2 splice variant expression. HEK293 SMN2-luciferase splicing reporter, luminescence, 30-36 h. Potency, µM (titrated, usually from 46.1 µM), without a hit: at the top dose activity change, positive = activation, hits mostly activators. 210,000 tested, 2.8% active; note: % of control where 0% means no effect; nearly all actives have a fitted effect of over 55% in size
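HEK293 cells carry an SMN2 […]–luciferase reporter in which exon 7 inclusion puts luciferase in frame. Cells were plated 10-12 h before compound addition, then incubated 30-36 h at 37C. ONE-Glo luminescence was read; sodium butyrate at 4.5 mM final served as control.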
Rab9 promoter act – Rab9 promoter activation | Huh7 Rab9 promoter-luciferase reporter, luminescence, 24 h | Potency, µM (series often up to 9.22 µM), without a hit: at the highest dose activation, negative = inhibition, usual class: activators | 320,000 tested, 2.8% active | AID 485297; note: % of control where 0% means no effect; nearly all actives have a fitted effect of over 60% in size
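Steps: seed 1500 Huh7 Rab9-luc cells per well, rest 2 h at 37 °C; add compound in DMSO; incubate 24 h; add luciferase reagent, 10 min ambient; read luminescence.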
NPC1 promoter act – activates the NPC1 promoter; 320,000 tested, 2.4% active; AID 485313; Huh7 NPC1 promoter luciferase reporter, 24 h; Potency, µM (series often up to 9.22 µM), for the others: at the top dose activation, hits mostly activators; note: % of control where 0% means no effect; nearly all actives have a fitted effect of over 60% in size
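Stably transfected Huh7 (NPC1 promoter→luciferase), 1500 cells/well in Opti-MEM + 10% FBS, 2 h settle, then compound 24 h at 37 °C. Luminescence after 10 min with Amplite reagent.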
The depositor's hits bear a star; ? = inconclusive; . = no result given; [ ] = another dose, or the depositor's remark. Calls come from the whole dose curve; as a rule, active = well fitted curve in the direction sought with a large enough effect; inconclusive = small, poorly fitted or top-dose-only effect, or another doubt; inactive = no such curve, though single readings can be large; an effect the other way counts as inactive or inconclusive. Potency is the fitted concentration of half-maximal effect.

SMILES | ELG1 genotoxic | FLuc counter | SMN2 splice enh | Rab9 promoter act | NPC1 promoter act
O=C(Nc1ccc(Cl)cc1)c1ccc(Br)cc1F | 3.26µM* | 3.01µM* | 14.1µM* | 1µM* | 1.41µM*
C/C(=N/NC(=O)c1cc(C2CC2)[nH]n1)c1cccs1 | ? | 1.51µM* | 2.51µM* | 0.282µM* | 0.355µM*
CCc1ccc(-n2c(C)cc(/C=N/NC(=O)OC)c2C)cc1 | 13.5% | 19µM* | 2.9%[1.84 µM] | 2.1% | 0.7%
Cc1c(Cl)cnc(NC(=O)COC(=O)c2ccc3ncsc3c2)c1Cl | 4.0% | -12.7% | -53.3% | -8.4% | -0.7%
COc1ccc(-c2cc3nc4n(c(=O)c3s2)CCCCC4)cc1 | 2.59µM* | 1.35µM* | . | 0.708µM* | 0.631µM*
CSc1nsc2nc(=O)c(/C=C3\C=Nc4ccccc43)c(N)n12 | ? | 16.9µM* | 2.9% | 28.4% | 14.0%
O=C(Nc1cnc2sccn2c1=O)c1ccc(Cl)cc1Cl | 2.59µM* | 2.13µM* | 8.91µM* | 1µM* | 0.447µM*
CCCC(=O)NC(=S)Nc1cccc(NC(=O)c2ccc(Cl)cc2Cl)c1 | -5.0% | 13.5µM* | . | -10.6% | -3.7%
C/C(=N/NC(=O)c1cccc(N2CCCC2=O)c1)c1ccc(Br)cc1 | 5.8% | 15.1µM* | . | -1.9% | 1.4%
COc1ccc(Cc2nnc(N/N=C/c3ccc(O)cc3)[nH]c2=O)cc1OC | 16.3% | -3.0% | -86.3% | -31.6% | -34.1%
CC(/C=C/c1ccc(N(C)C)cc1)=N\N=C1\NC(=O)CC(C(=O)Nc2ccccc2)S1 (stereo not given) | 8.3% | 2.39µM* | 15.8µM* | ? | ?
COC(=O)c1cccc(/C=N/NC(N)=S)c1O | -4.0% | -17.0% | . | -0.5% | 11.2%
Cc1ccccc1CN1CCc2cc([N+](=O)[O-])ccc21 | -5.1% | -6.4% | . | -1.4% | -4.0%
Fc1ccccc1Cn1nnc(-c2ccc3c(c2)OCO3)n1 | ? | 2.13µM* | 12.6µM* | 1.12µM* | 2µM*
CCCCOC(=O)CSc1nnc(-c2ccc(C)cc2)o1 | . | ? | 4.4% | . | .
O=C(O)c1cc2c(cc1NC(=O)c1ccccc1C(F)(F)F)OCCCO2 | 0.3% | -15.1% | . | 0.3% | 2.1%
Cn1cc(Cl)cc(C(=O)Nc2ccccc2)c1=O | ? | ? | . | ? | 17.4%
Cc1cc(OCC(=O)Nc2ccncc2)ccc1Cl | -1.5% | ? | . | -3.7% | 0.6%
CC(=O)C1=C(C)NC(SCC(=O)c2ccc(Cl)cc2Cl)=C(C#N)C1c1ccco1 (stereo not given) | -1.5% | 4.3% | -13.2% | -6.2% | 0.6%
CCOc1ccccc1Oc1coc2cc(O)ccc2c1=O | 3.7% | -11.1% | 1.9% | 15.5% | 14.6%
O=C1c2ccccc2-c2nc3ccccc3n21 | 11.0% | 15.1µM* | . | ? | 30.0%
CCCCCC(=O)N1CC2(CC(c3cccc(NC(=O)COc4ccc(Cl)cc4)c3)=NO2)C[C@@H]1C(N)=O (stereo not given in full) | -10.4% | 13.5µM* | . | -4.5% | -0.6%
Cc1c(C(=O)N2CCc3ccccc3C2)oc2ccccc12 | 14.7% | 23.9µM* | . | 22.1% | ?
O=C(Nc1ccc2ncccc2c1)Nc1ccc2ncccc2c1 | 0.4% | 6.75µM* | 1.4%[9.22 µM] | 27.4% | ?
O=C(/C=C/c1ccccc1Cl)OCC(=O)N1CCCC1 | 1.1% | . | . | . | .
SMILES | ELG1 genotoxic | FLuc counter | SMN2 splice enh | Rab9 promoter act | NPC1 promoter act
COc1ccccc1OCc1csc(NC(=O)c2ccco2)n1 | 5.7% | ? | 10.1% | ? | ?
Clc1ccc(C2=Nc3cc(Cl)ccc3OC2)cc1 | ? | 7.57µM* | ? | ? | ?
CCOc1cc(-c2cc(-c3ccccc3)nc(N)c2C#N)ccc1O | ? | -18.3% | ? | -2.6% | -0.9%
O=C(Nc1ccccc1C(F)(F)F)c1ccccn1 | 8.4% | ? | -1.0% | -4.6% | -0.9%
COCCNC(=S)N/N=C(\C)c1ccccc1O | 4.7% | 16.9µM* | 28.8% | -0.1% | 24.9%
CN(C)c1ccc(/C=C/c2noc(-c3ccccc3O)n2)cc1 | . | 0.675µM* | -24.4% | . | .
CCc1ccc2oc(C(=O)Nc3nonc3CC)c(C)c2c1 | ? | ? | 10.9% | 3.55µM* | ?

High-throughput results (PubChem BioAssay)
